From PubChem BioAssay AID588683 (Broad Institute, 2011)
Entries with a potency or affinity are not part of this list. The source made the active and inactive calls. How the calls were made is not given here.

Target: Kelch-like ECH-associated protein 1 (Homo sapiens) + Nuclear factor erythroid 2-related factor 2 (Homo sapiens) (UniProt Q14145+Q16236)
Test: disruptors of Keap1 binding to Nrf2 peptide – biochemical, fluorescence polarization, cherry-picked samples, dose response (AID 588683);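 further: Kelch domain of Keap1 binding a fluorescein-labelled 9mer Nrf2 peptide; more negative means stronger inhibition of peptide binding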

Chain of Kelch-like ECH-associated protein 1 (Homo sapiens) + Nuclear factor erythroid 2-related factor 2 (Homo sapiens) (Q14145 whole entry, looked up, the tested form may be a part): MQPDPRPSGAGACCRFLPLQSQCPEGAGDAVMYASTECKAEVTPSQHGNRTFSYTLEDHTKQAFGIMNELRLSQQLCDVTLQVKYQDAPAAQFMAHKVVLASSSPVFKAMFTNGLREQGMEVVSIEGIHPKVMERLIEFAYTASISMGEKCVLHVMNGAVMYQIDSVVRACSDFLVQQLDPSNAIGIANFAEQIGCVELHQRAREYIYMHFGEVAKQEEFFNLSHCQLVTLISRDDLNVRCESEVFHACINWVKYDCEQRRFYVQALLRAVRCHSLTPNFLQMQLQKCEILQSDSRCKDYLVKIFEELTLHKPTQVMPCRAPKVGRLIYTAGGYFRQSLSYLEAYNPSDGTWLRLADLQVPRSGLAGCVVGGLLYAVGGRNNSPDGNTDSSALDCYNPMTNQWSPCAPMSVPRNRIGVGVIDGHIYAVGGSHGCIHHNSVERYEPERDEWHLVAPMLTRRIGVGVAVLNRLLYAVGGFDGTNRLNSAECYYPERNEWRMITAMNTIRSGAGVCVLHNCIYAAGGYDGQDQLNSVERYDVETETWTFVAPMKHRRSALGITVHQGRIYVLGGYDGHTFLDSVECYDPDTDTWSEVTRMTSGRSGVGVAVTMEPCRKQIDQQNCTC
Chain of Kelch-like ECH-associated protein 1 (Homo sapiens) + Nuclear factor erythroid 2-related factor 2 (Homo sapiens) (Q16236 whole entry, looked up, the tested form may be a part): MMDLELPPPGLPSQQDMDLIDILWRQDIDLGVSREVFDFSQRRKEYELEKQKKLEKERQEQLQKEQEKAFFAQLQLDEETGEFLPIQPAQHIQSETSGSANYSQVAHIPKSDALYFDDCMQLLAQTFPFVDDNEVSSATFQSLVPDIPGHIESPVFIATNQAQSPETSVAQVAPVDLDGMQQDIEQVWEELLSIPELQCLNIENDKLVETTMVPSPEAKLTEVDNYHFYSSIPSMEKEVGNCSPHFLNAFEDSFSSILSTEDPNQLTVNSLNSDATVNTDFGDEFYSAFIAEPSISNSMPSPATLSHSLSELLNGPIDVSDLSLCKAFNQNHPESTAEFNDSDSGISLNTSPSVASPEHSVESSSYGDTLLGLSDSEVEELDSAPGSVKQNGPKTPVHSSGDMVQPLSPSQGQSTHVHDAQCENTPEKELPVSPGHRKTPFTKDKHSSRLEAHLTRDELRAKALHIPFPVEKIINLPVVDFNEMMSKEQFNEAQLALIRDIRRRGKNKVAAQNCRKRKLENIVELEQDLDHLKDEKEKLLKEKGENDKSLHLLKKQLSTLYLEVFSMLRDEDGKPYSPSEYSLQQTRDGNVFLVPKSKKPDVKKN

In the case of `C=CCOc1ccc(C2OC34CCCCC3C(C#N)(C#N)C2(C#N)C(=N)O4)cc1` (stereo not drawn), the outcome is reported as “inactive”.

With `Cc1ccccc1OCCC(=O)Nc1cc(S(=O)(=O)N2CCCCC2)ccc1N1CCN(C)CC1` the outcome was “inactive”.

With `CC(=O)C1C(c2ccc(F)cc2)c2c(noc2C)CC1(C)O` (stereo not drawn) the outcome was “inactive”.

In the case of `Cc1ccc(O)c(C(=O)c2cnc3c(c2)c(C)nn3-c2ccccc2)c1`, the outcome is reported as “inactive”.

`COc1cc(/C=C/C(=O)OCC(=O)c2ccc3c(c2)NC(=O)CO3)ccc1OC(F)F` was tested, and the outcome was “inactive”.

In the case of `Cc1cc(NC(=O)CSc2nnc(-c3ccncc3)n2C)n(-c2ccccc2)n1`, the outcome is reported as “inactive”.

In the case of `COc1cc(CO)ccc1Oc1nc2ccccc2n2cnnc12`, the outcome is reported as “inactive”.

`COc1ccc(Nc2nc3ccccc3nc2-n2nc(C)cc2C)cc1` was tested, and the outcome was “inactive”.

With `O=c1[nH]c(=S)[nH]c2c1C(c1ccc(Br)cc1)c1c([nH]c(=S)[nH]c1=O)O2` the outcome was “inactive”.

`CC1OC2(C)OC(=N)C1(C#N)C(C#N)(C#N)C2c1ccccc1` (stereo not drawn) was tested, and the outcome was “inactive”.

For `COc1cc(C#Cc2c(C=O)n(C)c3ccccc23)cc(OC)c1`, the outcome was “inactive”.

For `Cc1ccc(S(=O)(=O)N2CCCCC2)cc1NC(=O)c1ccccc1Cl`, the outcome was “inactive”.

For `COc1ccc(OC)c(C(=O)c2coc3ccc(O)c(CN(C)C)c23)c1`, the outcome was “inactive”.

With `CNC(=S)Nc1cccc(C(=O)OC)c1` the outcome was “inactive”.

With `CCCCCCOC(=O)C(C#N)c1nc2ccccc2nc1N1CCOCC1` (stereo not drawn) the outcome was “inactive”.

For `O=C(Cc1ccc(S(=O)(=O)N2CCCC2)s1)Nc1nc2c(s1)CCCC2`, the outcome was “inactive”.

In the case of `O=C1c2cccc3c(N4CCCCC4)ccc(c23)C(=O)N1c1ccccc1O`, the outcome is reported as “inactive”.

For `CC1CCN(c2ccc3c(c2)S(=O)(=O)c2ccccc2C3=O)CC1`, the outcome was “inactive”.
